In PubChem BioAssay (NCATS):
Inconclusive results are not listed. Calls of active or inactive are those of the source. Calls come from the whole dose curve; as a rule, active = well fitted cell-killing curve with a large enough effect; inconclusive = small, poorly fitted or top-dose-only effect, or effect the other way; inactive = flat fitted curve, though single readings scatter.

How the values were obtained:
Experiment in all cases: Primary qHTS to identify gynecologic anti-cancer compounds using libraries of approved drugs and bioactive compounds (AID 1345084); note: nearly all actives have a fitted effect of over 55% in size
C33A = conditions: Gynecologic cancer cell panel viability, ATPlite luminescence, 48 h; series mostly up to 57.5 µM
How it was run: (§1)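 Cells, 1,000 per well, were allowed to settle for 16 h at 37 C before compound addition. Five concentrations were tested for 48 h, and viability was read by ATPlite luminescence after 15 min at room temperature.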

CAOV3 = conditions: Gynecologic cancer cell panel viability, ATPlite luminescence, 48 h; series mostly up to 57.5 µM
How it was run: as §1

CASKI = conditions: Gynecologic cancer cell panel viability, ATPlite luminescence, 48 h; series mostly up to 57.5 µM
How it was run: as §1

Es-2 = conditions: Gynecologic cancer cell panel viability, ATPlite luminescence, 48 h; series mostly up to 57.5 µM
How it was run: as §1

HeLa = conditions: Gynecologic cancer cell panel viability, ATPlite luminescence, 48 h; series mostly up to 57.5 µM
How it was run: as §1

Hek293T = conditions: Gynecologic cancer cell panel viability, ATPlite luminescence, 48 h, control line for the selectivity index; series mostly up to 57.5 µM
How it was run: as §1

JEG-3 = conditions: Gynecologic cancer cell panel viability, ATPlite luminescence, 48 h; series mostly up to 57.5 µM
How it was run: as §1

OV90 = conditions: Gynecologic cancer cell panel viability, ATPlite luminescence, 48 h; series mostly up to 57.5 µM
How it was run: as §1

PA-1 = conditions: Gynecologic cancer cell panel viability, ATPlite luminescence, 48 h; series mostly up to 57.5 µM
How it was run: as §1

SKOV3 = conditions: Gynecologic cancer cell panel viability, ATPlite luminescence, 48 h; series mostly up to 57.5 µM
How it was run: as §1

Tov-21-G = conditions: Gynecologic cancer cell panel viability, ATPlite luminescence, 48 h; series mostly up to 57.5 µM
How it was run: as §1

Tov112D = conditions: Gynecologic cancer cell panel viability, ATPlite luminescence, 48 h; series mostly up to 57.5 µM
How it was run: as §1
% is set by controls: 0 for no effect and ±100 for the full control effect.

COc1cc(OC)c(NC(=O)c2ccc(Cc3cc4c(cc3C)C(C)(C)CCC4(C)C)o2)c(OC)c1
inactive: Potency (C33A) | Potency (CAOV3) | Potency (CASKI) | Potency (Es-2) | Potency (HeLa) | Potency (Hek293T) | Potency (JEG-3) | Potency (OV90) | Potency (PA-1) | Potency (SKOV3) | Potency (Tov-21-G) | Potency (Tov112D)

CC(=O)O[C@]1(C(C)=O)CC[C@H]2[C@@H]3CCC4=CC(=O)CCC4=C3[C@@H](c3ccc(N(C)C)cc3)C[C@@]21C
inactive: Potency (C33A) | Potency (CAOV3) | Potency (CASKI) | Potency (Es-2) | Potency (HeLa) | Potency (Hek293T) | Potency (JEG-3) | Potency (OV90) | Potency (PA-1) | Potency (SKOV3) | Potency (Tov-21-G) | Potency (Tov112D)

COc1ccccc1N1CCN(CC[C@@](C)(C(=O)C2CCCCC2)c2ccccc2)CC1
inactive: Potency (C33A) | Potency (CAOV3) | Potency (CASKI) | Potency (Es-2) | Potency (HeLa) | Potency (Hek293T) | Potency (JEG-3) | Potency (OV90) | Potency (PA-1) | Potency (SKOV3) | Potency (Tov-21-G) | Potency (Tov112D)

CCCCCc1ccc(/C=C/C(=O)Nc2cc(Cl)ccc2C(=O)O)cc1
inactive: Potency (C33A) | Potency (CAOV3) | Potency (CASKI) | Potency (Es-2) | Potency (HeLa) | Potency (Hek293T) | Potency (JEG-3) | Potency (OV90) | Potency (PA-1) | Potency (SKOV3) | Potency (Tov-21-G) | Potency (Tov112D)

CC(C)CCNc1ncccc1C(=O)N1CCN(Cc2ccccc2)CC1
inactive: Potency (C33A) | Potency (CAOV3) | Potency (CASKI) | Potency (Es-2) | Potency (HeLa) | Potency (Hek293T) | Potency (JEG-3) | Potency (OV90) | Potency (PA-1) | Potency (SKOV3) | Potency (Tov-21-G) | Potency (Tov112D)

CC(C)(C)NC(=O)[C@H]1CC[C@H]2[C@@H]3CC[C@H]4NC(=O)CC[C@]4(C)[C@H]3CC[C@]12C
inactive: Potency (C33A) | Potency (CAOV3) | Potency (CASKI) | Potency (Es-2) | Potency (HeLa) | Potency (Hek293T) | Potency (JEG-3) | Potency (OV90) | Potency (PA-1) | Potency (SKOV3) | Potency (Tov-21-G) | Potency (Tov112D)

COC(=O)C(Cc1ccc(OCCn2c(=O)sc3cc(C(=O)c4ccccc4)ccc32)cc1)C(=O)OC
inactive: Potency (C33A) | Potency (CAOV3) | Potency (CASKI) | Potency (Es-2) | Potency (HeLa) | Potency (Hek293T) | Potency (JEG-3) | Potency (OV90) | Potency (PA-1) | Potency (SKOV3) | Potency (Tov-21-G) | Potency (Tov112D)

CCN(c1cc(-c2ccc(CN3CCOCC3)cc2)cc(C(=O)NCc2c(C)cc(C)[nH]c2=O)c1C)C1CCOCC1
inactive: Potency (C33A) | Potency (CAOV3) | Potency (CASKI) | Potency (Es-2) | Potency (HeLa) | Potency (Hek293T) | Potency (JEG-3) | Potency (OV90) | Potency (PA-1) | Potency (SKOV3) | Potency (Tov-21-G) | Potency (Tov112D)

COc1ccc(-n2c(SCCCN3C(=O)c4cccc5cccc(c45)C3=O)nnc2-c2ccncc2)cc1
inactive: Potency (C33A) | Potency (CAOV3) | Potency (CASKI) | Potency (Es-2) | Potency (HeLa) | Potency (Hek293T) | Potency (JEG-3) | Potency (OV90) | Potency (PA-1) | Potency (SKOV3) | Potency (Tov-21-G) | Potency (Tov112D)

Cc1cn2c(n1)Cc1ccc(Cl)cc1C(c1ccc(N)cc1)=N2
inactive: Potency (C33A) | Potency (CAOV3) | Potency (CASKI) | Potency (Es-2) | Potency (HeLa) | Potency (Hek293T) | Potency (JEG-3) | Potency (OV90) | Potency (PA-1) | Potency (SKOV3) | Potency (Tov-21-G) | Potency (Tov112D)

CC(C)Oc1ccc(-c2cnc3c(-c4ccnc5ccccc45)cnn3c2)cc1
inactive: Potency (C33A) | Potency (CAOV3) | Potency (CASKI) | Potency (Es-2) | Potency (HeLa) | Potency (Hek293T) | Potency (JEG-3) | Potency (OV90) | Potency (PA-1) | Potency (SKOV3) | Potency (Tov-21-G) | Potency (Tov112D)

O=C(Nc1ccccc1Br)NC1CCN(c2ccc(C(F)(F)F)cn2)C1 (configuration not stated)
inactive: Potency (C33A) | Potency (CAOV3) | Potency (CASKI) | Potency (Es-2) | Potency (HeLa) | Potency (Hek293T) | Potency (JEG-3) | Potency (OV90) | Potency (PA-1) | Potency (SKOV3) | Potency (Tov-21-G) | Potency (Tov112D)

COc1ccc([C@H]2Cc3cccc(O)c3C(=O)O2)cc1OC
inactive: Potency (C33A) | Potency (CAOV3) | Potency (CASKI) | Potency (Es-2) | Potency (HeLa) | Potency (Hek293T) | Potency (JEG-3) | Potency (OV90) | Potency (PA-1) | Potency (SKOV3) | Potency (Tov-21-G) | Potency (Tov112D)

O=C(Nc1ccc(Cl)cc1)c1ccccc1NCc1ccncc1
inactive: Potency (C33A) | Potency (CAOV3) | Potency (CASKI) | Potency (Es-2) | Potency (HeLa) | Potency (Hek293T) | Potency (JEG-3) | Potency (OV90) | Potency (PA-1) | Potency (SKOV3) | Potency (Tov-21-G) | Potency (Tov112D)

CC(C)(Cc1ccccc1)NCC(O)c1ccc(O)c(NS(C)(=O)=O)c1 (configuration not stated)
inactive: Potency (C33A) | Potency (CAOV3) | Potency (CASKI) | Potency (Es-2) | Potency (HeLa) | Potency (Hek293T) | Potency (JEG-3) | Potency (OV90) | Potency (PA-1) | Potency (SKOV3) | Potency (Tov-21-G) | Potency (Tov112D)

Cc1cccc(C#Cc2cc(F)cc(C#N)c2)n1
inactive: Potency (C33A) | Potency (CAOV3) | Potency (CASKI) | Potency (Es-2) | Potency (HeLa) | Potency (Hek293T) | Potency (JEG-3) | Potency (OV90) | Potency (PA-1) | Potency (SKOV3) | Potency (Tov-21-G) | Potency (Tov112D)

CC12CCC3C1C(c1c(cc(O)c(C(=O)c4ccccc4)c1O)O2)C3(C)C (configuration not stated)
inactive: Potency (C33A) | Potency (CAOV3) | Potency (CASKI) | Potency (Es-2) | Potency (HeLa) | Potency (Hek293T) | Potency (JEG-3) | Potency (OV90) | Potency (PA-1) | Potency (SKOV3) | Potency (Tov-21-G) | Potency (Tov112D)

CNC(=O)c1ccc2c(c1)CCO[C@H]2CCN1CCN(c2ccc(OC)cc2)CC1
inactive: Potency (C33A) | Potency (CAOV3) | Potency (CASKI) | Potency (Es-2) | Potency (HeLa) | Potency (Hek293T) | Potency (JEG-3) | Potency (OV90) | Potency (PA-1) | Potency (SKOV3) | Potency (Tov-21-G) | Potency (Tov112D)

COc1ccc(CN2CCN(CCCSc3cc(C(C)(C)C)c(O)c(C(C)(C)C)c3)CC2)c(OC)c1OC
inactive: activity change, negative = cytotoxicity (C33A) 1.62% [at 11.6 µM] | activity change, negative = cytotoxicity (CAOV3) 11% [at 11.6 µM] | activity change, negative = cytotoxicity (CASKI) -0.531% [at 11.6 µM] | activity change, negative = cytotoxicity (Es-2) 12.2% [at 11.6 µM] | activity change, negative = cytotoxicity (HeLa) 8.85% [at 11.6 µM] | activity change, negative = cytotoxicity (Hek293T) -2.05% [at 11.6 µM] | activity change, negative = cytotoxicity (JEG-3) 1.83% [at 11.6 µM] | activity change, negative = cytotoxicity (OV90) 3.61% [at 11.6 µM] | activity change, negative = cytotoxicity (PA-1) 1.3% [at 11.6 µM] | activity change, negative = cytotoxicity (SKOV3) 17.3% [at 11.6 µM] | activity change, negative = cytotoxicity (Tov-21-G) 7.27% [at 11.6 µM] | activity change, negative = cytotoxicity (Tov112D) 2.48% [at 11.6 µM]

O=C([C@@H](Cc1cccc(C(F)(F)F)c1)NS(=O)(=O)c1cc(F)c2c(c1)CCNC2)N1CCCC1
inactive: Potency (C33A) | Potency (CAOV3) | Potency (CASKI) | Potency (Es-2) | Potency (HeLa) | Potency (Hek293T) | Potency (JEG-3) | Potency (OV90) | Potency (PA-1) | Potency (SKOV3) | Potency (Tov-21-G) | Potency (Tov112D)

CC(C)=CCc1cc2c(cc1O)OC[C@H]1c3ccc(O)cc3O[C@@H]21
inactive: Potency (C33A) | Potency (CAOV3) | Potency (CASKI) | Potency (Es-2) | Potency (HeLa) | Potency (Hek293T) | Potency (JEG-3) | Potency (OV90) | Potency (PA-1) | Potency (SKOV3) | Potency (Tov-21-G) | Potency (Tov112D)

CCC(C)/C=C(C)/C=C/C1=CC2=CC(=O)C3(C)OC(C)(O)C(C(=O)OC)C3C2=CO1 (configuration not stated)
inactive: Potency (C33A) | Potency (CAOV3) | Potency (CASKI) | Potency (Es-2) | Potency (HeLa) | Potency (Hek293T) | Potency (JEG-3) | Potency (OV90) | Potency (PA-1) | Potency (SKOV3) | Potency (Tov-21-G) | Potency (Tov112D)

CCOC(=O)c1cnn(-c2ccccc2)c1NC(=O)c1cc2nc(-c3ccco3)cc(C(F)(F)Cl)n2n1
inactive: Potency (C33A) | Potency (CAOV3) | Potency (CASKI) | Potency (Es-2) | Potency (HeLa) | Potency (Hek293T) | Potency (JEG-3) | Potency (OV90) | Potency (PA-1) | Potency (SKOV3) | Potency (Tov-21-G) | Potency (Tov112D)

CCC/C=C\C=C/CCc1cc(O)c([C@@H]2O[C@H](CO)[C@@H](O)[C@H](O)[C@H]2O)c(O)c1C(=O)OC
inactive: Potency (C33A) | Potency (CAOV3) | Potency (CASKI) | Potency (Es-2) | Potency (HeLa) | Potency (Hek293T) | Potency (JEG-3) | Potency (OV90) | Potency (PA-1) | Potency (SKOV3) | Potency (Tov-21-G) | Potency (Tov112D)

COC(=O)c1sccc1S(=O)(=O)Nc1ccc(Nc2ccccc2)cc1OC
inactive: Potency (C33A) | Potency (CAOV3) | Potency (CASKI) | Potency (Es-2) | Potency (HeLa) | Potency (Hek293T) | Potency (JEG-3) | Potency (OV90) | Potency (PA-1) | Potency (SKOV3) | Potency (Tov-21-G) | Potency (Tov112D)

CCCCCCOC(=O)/N=C(\N)c1ccc(NCc2nc3cc(C(=O)N(CCC(=O)OCC)c4ccccn4)ccc3n2C)cc1
inactive: Potency (C33A) | Potency (CAOV3) | Potency (CASKI) | Potency (Es-2) | Potency (HeLa) | Potency (Hek293T) | Potency (JEG-3) | Potency (OV90) | Potency (PA-1) | Potency (SKOV3) | Potency (Tov-21-G) | Potency (Tov112D)
